# Values joined by “and” are separate entries in the source; they are usually repeats but may differ in a detail not shown here. Identical values can stand only once. Active and inactive are the calls of the source.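 Rule for the calls, unless noted: active = z-score of at least 1.8 in each of two replicates, scored against plate mean and spread of sample wells; inactive = the rest.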
# What was measured:
# [1] = sensitizers of A549 cells to miR-34 induction, primary screen, imaging, A549 dox-inducible miR-34, nuclei and caspase counts (AID 1347080;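 active = compounds whose cell count with miR-34 switched on is under 0.7 times the count with it off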; note: test concentration not given here); details: A549 miR-34 inducible, Hoechst nuclei count, 48 h
# [2] = viability rescue of complex I mutant cybrids, primary screen, cell-based, galactose medium, ATP luminescence (AID 1645843); details: complex I mutant cybrid cells, 72 h, stronger effect = higher value;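 note: positive z means more ATP and so rescue of galactose-driven cybrid death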
# [3] = stronger effect = lower value, cell number ratio, induced over uninduced
# [4] = measured here: relative caspase fold change +Dox/-Dox
# [5] = measured here: total cells with miR-34 induction, stronger effect = lower value
# [6] = measured here: total cells without miR-34 induction
Compound,"fold change [1, 3]","fold change [1, 4]","cell count [1, 5]","cell count [1, 6]",z-score [2]
COc1cccc2c1C(=O)c1c(O)c3c(c(O)c1C2=O)C[C@@](O)(C(=O)CO)CC3OC1CC(N)C(O)C(C)O1 (stereo not given in full),0.969 (inactive) and 1 (inactive),0.932 and 0.974,1960 and 2320,2030 and 2320,-1.87 (inactive) and -1.86 (inactive)
O=c1cnn(C2OC(CO)C(O)C2O)c(=O)[nH]1 (stereo not given),1.77 (inactive),0.641,1880,1060,-0.74 (inactive)
CCN1CCCC1CNC(=O)c1c(O)c(Cl)cc(Cl)c1OC (stereo not given),1.02 (inactive),1.39,9680,9480,0.65 (inactive)
CC(C)OC(=O)CCCC=CCC1C(O)CC(O)C1CCC(O)CCc1ccccc1 (stereo not given),1 (inactive),2.41,9620,9620,-1.17 (inactive)
COC1C(OC(C)=O)CC(=O)OC(C)CC=CC=CC(O)C(C)CC(CC=O)C1OC1OC(C)C(OC2C[C@@](C)(OC(=O)CC(C)C)C(O)C(C)O2)C(N(C)C)C1O (stereo not given in full),1.04 (inactive),1.51,9630,9280,-1.59 (inactive)
O=c1c(OC2OC(CO)C(O)C(O)C2O)c(-c2ccc(O)c(O)c2)oc2cc(O)cc(O)c12 (stereo not given),0.911 (inactive) and 0.974 (inactive),0.962 and 2.15,4950 and 10100,5430 and 10300,-1.74 (inactive) and 0.575 (inactive)
C=CC1=C(C(=O)O)N2C(=O)C(NC(=O)C(=NOCC(=O)O)c3csc(N)n3)C2SC1 (stereo not given),0.923 (inactive),0.894,8710,9440,0.065 (inactive)
[Cl-].[Cl][Pt].[NH2-].[NH2-].c1ccncc1,0.987 (inactive),0.925,9550,9680,-1 (inactive)
CCC1OC(=O)C(C)C(=O)C(C)C(OC2OC(C)CC(N(C)C)C2O)[C@](C)(OC)CC(C)C(=O)C(C)C2N(CCCCn3cnc(-c4cccnc4)c3)C(=O)O[C@]12C (stereo not given in full),0.904 (inactive),0.557,7630,8440,0 (inactive)
COc1ccc(CCCOc2cc(CCn3ccnc3)ccc2OC)cc1,1.41 (inactive),0.402,3260,2300,-1.33 (inactive)
O=C(OC1CC2CC3CC(C1)N2CC3=O)c1c[nH]c2ccccc12 (stereo not given),0.871 (inactive),2.24,8970,10300,0.88 (inactive)
CN(C)C1C(=O)C(C(=O)NCN2CCCC2)=C(O)[C@@]2(O)C(=O)C3=C(O)c4c(O)cccc4[C@@](C)(O)C3CC12 (stereo not given in full),0.983 (inactive),1.25,8500,8650,0.465 (inactive)
CN1C2CC(OC(=O)C(CO)c3ccccc3)CC1C1OC12 (stereo not given),0.901 (inactive),2.66,9400,10400,0.87 (inactive)
CCCCC(=O)N(Cc1ccc(-c2ccccc2-c2nn[nH]n2)cc1)C(C(=O)O)C(C)C (stereo not given),0.925 (inactive),1.23,9560,10300,1.69 (inactive)
CC(C)(C)C(O)C=Cc1ccc2c(c1)OCO2 (stereo not given),1.46 (inactive),0.768,8470,5780,-0.12 (inactive)
CCC(C)C(=O)OC1CC(O)C=C2C=CC(C)C(CCC(O)CC(O)CC(=O)O)C21 (stereo not given),0.961 (inactive),1.91,10300,10800,0.5 (inactive)
CC1COc2c(C3(N)CC3)c(F)cc3c(=O)c(C(=O)O)cn1c23 (stereo not given),0.951 (inactive),1.6,9830,10300,0.395 (inactive)
C=CCc1ccccc1OCC(O)CN[C@]1(C)CCC[C@H](C(C)(C)NC(=O)CBr)C1 (stereo not given in full),0.814 (inactive),1.93,70,86,-1.52 (inactive)
CN1CCc2cc(Cl)c(O)cc2C(c2ccccc2)C1 (stereo not given),0.944 (inactive),0.98,8780,9300,0.39 (inactive)
CC(=O)OC1CC2CCC3C(CC[C@@]4(C)C3CC([N+]3(C)CCCCC3)C4OC(C)=O)[C@@]2(C)CC1N1CCCCC1 (stereo not given in full),0.934 (inactive),1.76,9160,9800,0.43 (inactive)
CC1CN(CCCn2c3ccccc3c3ccccc32)CC(C)N1 (stereo not given),0.806 (inactive),1.22,6730,8340,-1.61 (inactive)
O=C1c2cccc3c2C(CCC3)CN1C1CN2CCC1CC2 (stereo not given),1.56 (inactive),0.609,5340,3420,-0.005 (inactive)
CC(CCC(=O)O)C1CCC2C3C(=O)CC4CC(=O)CC[C@]4(C)C3CC(=O)[C@]12C (stereo not given in full),0.951 (inactive),0.625,9350,9830,0.29 (inactive)

# Reference: PubChem BioAssay
